{"source": "PubChem BioAssay AID1259415", "about": "(National Center for Advancing Translational Sciences (NCATS), 2018)", "note": "Screen size: about 410,000 compounds; about 18,000 (4.4%) were called active. About 7% were inconclusive and are not listed. For the sample, actives were picked, then their nearest neighbours and some compounds at random. Unmarked numbers belong to inactive results. Rule as the data show it: active = activity change below about -60%; inconclusive = no clear call, values can overlap the other calls; inactive = above about -39%. % is scaled to controls: 0 for no effect and ±100 for the full control effect."}
{"assay": "qHTS Assay for inhibitors of the human cytomegalovirus (HCMV)", "conditions": "HFF cells, HCMV-luciferase reporter, 72 h; at 57.5 µM; active compounds read low", "procedure,_shortened": "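Two-dose cell screen: HFF monolayers treated with compounds and infected with luciferase-expressing HCMV at 1 PFU/cell, 72 h at 37C, then lysed for luciferase measurement.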"}
{"compound": "COc1cc2[nH]c(=O)n(Cc3ccc(C(=O)NCc4ccc(C)cc4)cc3)c(=O)c2cc1OC", "activity change, negative = inhibition": "-0.48%"}
{"compound": "CCOc1ccc(CC(=O)NCCc2csc3nc(-c4ccccc4F)nn23)cc1", "activity change, negative = inhibition": "-0.0376%"}
{"compound": "Cc1cccc(C(=O)OCC(=O)NC(C)C2CC3CCC2C3)c1O", "note": "(configuration not stated)", "activity change, negative = inhibition": "50.9%"}
{"compound": "O=C(NCCC1=CCCCC1)c1ccc2c(c1)N(Cc1ccccc1F)C(=O)c1ccccc1S2(=O)=O", "activity change, negative = inhibition": "2.55%"}
{"compound": "Cc1cccc(NC(=O)C2CCCN2S(=O)(=O)c2cccc3nsnc23)c1C", "note": "(configuration not stated)", "activity change, negative = inhibition": "31.6%"}
{"compound": "C=C(C)C1CC=C(C)/C(=N\\NC(=O)CNc2ccccc2OC)C1", "note": "(configuration not stated)", "activity change, negative = inhibition": "-21.5%"}
{"compound": "Cn1c(=O)c2c(SCC(=O)N3CCOCC3)nc(C3CC3)nc2n(C)c1=O", "activity change, negative = inhibition": "-3.56%"}
{"compound": "CCc1ccc(NC(=O)C(C)OC(=O)/C=C/c2cccc([N+](=O)[O-])c2)cc1", "note": "(configuration not stated)", "activity change, negative = inhibition": "7.98%"}
{"compound": "Fc1ccc(-c2nn(-c3ccccc3Cl)c3c2cnc2ccccc23)cc1", "activity change, negative = inhibition": "-6.36%"}
{"compound": "COn1c(-c2ccc(Cl)cc2Cl)nc2ncccc21", "activity change, negative = inhibition": "-63.6% (active)"}
{"compound": "COCCNc1ncnc2c1c(-c1ccccc1)cn2-c1ccc(C)c(Cl)c1", "activity change, negative = inhibition": "-33.4%"}
{"compound": "Cc1cc(NC(=O)c2cccc(Cl)c2)ccc1-c1cc2ccccc2oc1=O", "activity change, negative = inhibition": "28.2%"}
{"compound": "CCCCNC(=O)C1CCCN(c2nnc(C)c3c(C)n(-c4ccc(Cl)cc4)nc23)C1", "note": "(configuration not stated)", "activity change, negative = inhibition": "-6.23%"}
{"compound": "O=C(NCc1ccco1)/C(=C/c1cccc([N+](=O)[O-])c1)NC(=O)c1ccco1", "activity change, negative = inhibition": "20.5%"}
{"compound": "COc1cc(OC)c(NC(=O)N2CC3CCCN3c3ccccc32)cc1Cl", "note": "(configuration not stated)", "activity change, negative = inhibition": "-10.2%"}
{"compound": "CC1CCN(C(=O)Cn2c(=O)n(-c3ccc(Cl)cc3)c(=O)c3c4c(sc32)CCC4)CC1", "activity change, negative = inhibition": "3.05%"}
{"compound": "COc1ccc(Cn2ccnc2SCC(=O)Nc2ccc3c(c2)OCO3)cc1", "activity change, negative = inhibition": "-2.47%"}
{"compound": "CC1=C(c2ccc(Cl)cc2)S(=O)(=O)N=C1N1CCN(c2cc(C)ccc2C)CC1", "activity change, negative = inhibition": "8.61%"}
{"compound": "Cc1ccc(C(=O)CC2(O)C(=O)N(CCc3ccccc3)c3ccc(Br)cc32)cc1", "note": "(configuration not stated)", "activity change, negative = inhibition": "-97.7% (active)"}
{"compound": "CC(C)(C)c1ccc(OC(=O)N2CCCCC2)cc1", "activity change, negative = inhibition": "29.6%"}
{"compound": "CCOC(=O)c1ccc(NC2=CC(c3ccc(OCC)cc3)N(c3ccc(C(=O)OCC)cc3)C2=O)cc1", "note": "(configuration not stated)", "activity change, negative = inhibition": "18.7%"}
{"compound": "NC(=O)c1ccc(Nc2ccc3c(c2)CCC3)c([N+](=O)[O-])c1", "activity change, negative = inhibition": "-8.76%"}
{"compound": "CCC(=O)Nc1ccc2nc(SCC(=O)N3CCc4ccccc43)sc2c1", "activity change, negative = inhibition": "29.6%"}
{"compound": "CCN1CCN(c2cc(C)c3cc(NC(=O)c4cc(Cl)ccc4OC)ccc3n2)CC1", "activity change, negative = inhibition": "-99.2% (active)"}
{"compound": "CCc1ccc(NC(=O)Cn2c(=O)n(CCC(=O)NCc3ccc4c(c3)OCO4)c(=O)c3ccccc32)cc1", "activity change, negative = inhibition": "7.9%"}
{"compound": "COc1cc(NS(=O)(=O)c2cccs2)cc(OC)c1", "activity change, negative = inhibition": "16.4%"}
{"compound": "CCCc1nc2scc(-c3ccc(C)cc3)c2c(=O)n1N", "activity change, negative = inhibition": "-13.5%"}
{"compound": "COc1ccccc1NC(=O)CN(c1ccccc1OC)S(=O)(=O)c1ccccc1", "activity change, negative = inhibition": "-93.1% (active)"}
{"compound": "Cc1ccc(NC(=O)CSc2nc3c([nH]c4ccccc43)c(=O)n2-c2ccccc2)c(C)c1", "activity change, negative = inhibition": "-65.4% (active)"}
{"compound": "Cc1ccnc(NC(c2ccc(C(F)(F)F)cc2)c2ccc3cccnc3c2O)c1", "note": "(configuration not stated)", "activity change, negative = inhibition": "-97.9% (active)"}
{"compound": "COc1ccc(-c2noc(CSc3nc(C)cc(=O)[nH]3)n2)cc1OC", "activity change, negative = inhibition": "14.1%"}
{"compound": "CCCCNC(=O)c1onc(CSc2cccc(OC)c2)c1C(=O)O", "activity change, negative = inhibition": "31.1%"}
{"compound": "CCCCN1CC(c2nc3ccccc3n2CCCCOc2ccc(C)cc2C)CC1=O", "note": "(configuration not stated)", "activity change, negative = inhibition": "-105% (active)"}
{"compound": "C/C(CC(C)C)=N\\Oc1nc(C)cc(C)n1", "activity change, negative = inhibition": "-62.7% (active)"}
{"compound": "CC(C)(C)c1ccc(C(=O)Nc2ccc3c(c2)CCCN3C(=O)c2cccs2)cc1", "activity change, negative = inhibition": "-80.2% (active)"}
{"compound": "Cc1cccc(-c2nc(SCC(=O)Nc3cc(C)on3)c3c(=O)n(C)c(=O)n(C)c3n2)c1", "activity change, negative = inhibition": "-3.8%"}
{"compound": "C=CCOC(=O)C1=C[C@@H](c2ccc3c(c2)OCO3)C[C@@H](OCCCCO)O1", "activity change, negative = inhibition": "20.6%"}
{"compound": "Nc1[nH]c(C(=O)c2ccccc2)c(-c2ccc(Br)cc2)c1C(=O)NC1CC1", "activity change, negative = inhibition": "-20.4%"}
{"compound": "CCc1ccc(-n2nnc(-c3nc(-c4ccccc4)no3)c2C)cc1", "activity change, negative = inhibition": "168%"}
{"compound": "CCc1ccc(-c2nc(SCC(=O)NC3CCCC3)n[nH]2)cc1", "activity change, negative = inhibition": "-90.7% (active)"}
{"compound": "CCOc1ccc(CNC(=O)c2ccc3nc(CC)c(CC)nc3c2)cc1OC", "activity change, negative = inhibition": "-2.8%"}
{"compound": "CCN(CC)S(=O)(=O)c1ccc(C)c(NC(=O)COc2ccc(Br)cc2Cl)c1", "activity change, negative = inhibition": "24.1%"}
{"compound": "O=C(NNc1nc(N2CCCC2)nc(N2CCCC2)n1)c1ccccc1", "activity change, negative = inhibition": "-66.4% (active)"}
{"compound": "Cn1c(N)c(C(=O)COC(=O)COc2ccc(Cl)cc2)c(=O)n(C)c1=O", "activity change, negative = inhibition": "-16.9%"}
{"compound": "Cc1ccc2cccc(NC(=O)C(C)Oc3ccc(C)c(C)c3)c2n1", "note": "(configuration not stated)", "activity change, negative = inhibition": "-3.68%"}
{"compound": "CCCCNC(=O)c1nc(C2CCN(S(=O)(=O)c3ccc(F)c(F)c3)CC2)oc1-c1cccc(C(F)(F)F)c1", "activity change, negative = inhibition": "6.36%"}
{"compound": "COCCNC(=O)c1ccc2c(c1)N(Cc1cccc(Cl)c1)C(=O)c1ccccc1S2(=O)=O", "activity change, negative = inhibition": "5.49%"}
{"compound": "CCCS(=O)(=O)c1c(Nc2ccccc2C)sc(C(=O)c2ccccc2)c1N", "activity change, negative = inhibition": "16.8%"}
{"compound": "C=CCN(c1ccc(C(=O)Nc2cc(C)cc(C)c2)cc1)S(C)(=O)=O", "activity change, negative = inhibition": "-28.7%"}
{"compound": "CC1=C(C(=O)N2CCN(c3cccc(C(F)(F)F)c3)CC2)C2(CCCCC2)OC1=O", "activity change, negative = inhibition": "30.4%"}
{"compound": "CC(=O)N1CCSc2ccc(S(=O)(=O)N3CCC(C)CC3)cc21", "activity change, negative = inhibition": "-33.3%"}
{"compound": "CCn1c(C)c(C)c2cc(C(=O)NCCc3cc(OC)ccc3OC)ccc21", "activity change, negative = inhibition": "0%"}
{"compound": "Cc1ccc(OCCn2c(CNc3ccccc3C)nc3ccccc32)cc1", "activity change, negative = inhibition": "38%"}
{"compound": "Cc1nc2ccc(S(=O)(=O)N(CC(=O)Nc3ccc(F)cc3)Cc3ccccc3)cc2s1", "activity change, negative = inhibition": "-20.3%"}
{"compound": "Cc1cccc(NS(=O)(=O)c2cc(Cl)ccc2Cl)n1", "activity change, negative = inhibition": "-15.4%"}
{"compound": "O=C(c1ccc2c(c1)N(Cc1ccccc1)C(=O)c1ccccc1S2(=O)=O)N1CCCC1", "activity change, negative = inhibition": "-21.3%"}
{"compound": "COc1cc(NC(=O)c2cc3ccc4cccnc4c3[nH]2)cc(OC)c1OC", "activity change, negative = inhibition": "65%"}
